From PubChem BioAssay AID1159569 (Broad Institute, 2015)
Measured potencies and affinities stand elsewhere. Records with an inconclusive call do not appear. Calls of active or inactive are those of the source. How the calls were made is not given here.

test: toxicity to human HepG2 hepatoma cells – cell-based, plate reader, dry powder samples, cytotoxicity control, dose response (AID 1159569); conditions: HepG2 cytotoxicity counterscreen; series mostly up to 50 µM; activity change, negative = cytotoxicity: at the top concentration

Compound | activity change, negative = cytotoxicity
O=C(Nc1ccccc1F)N1CCCCN2[C@@H](CO)[C@H](c3ccc(C#Cc4cccnc4)cc3)[C@@H]2C1 | -29.5% (inactive)
CCc1csc(N2[C@H](C#N)[C@H](c3ccccc3-c3ccc(F)cc3)[C@H]2CO)n1 | -23.6% (inactive)
Cc1ccccc1-c1ccccc1[C@H]1[C@@H](C#N)N(C(=O)c2ccccc2)[C@@H]1CO | -2.64% (inactive)
C[C@@H]1CN([C@H](C)CO)C(=O)c2cccc(NC(=O)Nc3cccc4ccccc34)c2O[C@@H]1CN(C)C(=O)Nc1ccc(C(F)(F)F)cc1 | -47% (inactive)
O=C(Nc1ccccc1F)N1CCCCN2[C@H](CO)[C@H](c3ccc(C#Cc4cccnc4)cc3)[C@@H]2C1 | -13.4% (inactive)
C[C@@H]1CN([C@@H](C)CO)C(=O)c2cccc(NC(=O)c3ccc(-c4nccs4)cc3)c2O[C@H]1CN(C)Cc1ccc(Cl)c(Cl)c1 | -9.23% (inactive)
O=C(c1cccc(F)c1)N1CC(=O)N2[C@H](C1)[C@@H](c1ccc(-c3cccnc3)cc1)[C@@H]2CO | -4.42% (inactive)
OC[C@H]1[C@@H](c2ccc(-c3cccnc3)cc2)[C@@H]2CN(CC3CC3)CCCCN12 | -6.11% (inactive)
OC[C@H]1[C@H](c2ccccc2)C2(CN(Cc3ccccc3F)C2)N1Cc1ccccc1F | -54.7% (inactive)
CCCC(=O)Nc1ccc2c(c1)OC[C@@H](C)N(Cc1ccccc1F)C[C@@H](C)[C@H](OC)CN(C)C2=O | -6.21% (inactive)
COc1ccc2c3c([nH]c2c1)[C@H](CO)N(S(=O)(=O)c1ccc(C)cc1)CC31CCN(C(=O)Cc2cccnc2)CC1 | -5.11% (inactive)
COc1ccc(C#Cc2ccc3c(c2)O[C@H](CN(C)C(=O)Nc2cccc(OC)c2)[C@H](C)CN([C@@H](C)CO)S3(=O)=O)cc1 | -10.1% (inactive)
C[C@@H]1CN([C@@H](C)CO)C(=O)Cc2cc(NC(=O)Nc3ccc4c(c3)OCO4)ccc2O[C@@H]1CN(C)CC1CC1 | -11.2% (inactive)
COc1ccc(C#Cc2ccc3c(c2)O[C@@H](CN(C)S(=O)(=O)c2ccccc2F)[C@@H](C)CN([C@H](C)CO)S3(=O)=O)cc1 | -4.47% (inactive)
N#C[C@@H]1[C@H](c2ccccc2C2=CCCCC2)[C@@H](CO)N1C(=O)c1cccc(F)c1 | -46.1% (inactive)
C/C=C/c1ccc2c(c1)[C@H]1[C@H](CCN1C(=O)c1ccc(F)cc1)[C@H](CO)N2 | -28.2% (inactive)
CO[C@@H]1CN(C)C(=O)c2ccc(NC(=O)c3ccc4c(c3)OCO4)cc2OC[C@@H](C)N(Cc2ccc3c(c2)OCO3)C[C@H]1C | -20.4% (inactive)
CC(C)(C)[S@](=O)N1Cc2cc(C(=O)N[C@@H]3CCN(Cc4ccccc4)C3)nc(-c3cccc(-c4cccnc4)c3)c2[C@@H]1CCO | 4.18% [at 18 µM] (inactive)
COc1ccc2c3c(n(C)c2c1)[C@@H](CO)N(C(=O)C1CC1)CC31CCN(C(=O)Nc2cccc(F)c2)CC1 | -11.9% (inactive)
C[C@H](CO)N1C[C@H](C)[C@H](CN(C)CC2CC2)Oc2ccc(NC(=O)Nc3ccccc3)cc2CC1=O | -18.3% (inactive)
COc1ccc2c3c([nH]c2c1)[C@@H](CO)N(Cc1ccccc1)CC31CCN(Cc2cncnc2)CC1 | -24.7% (inactive)
C[C@H]1CN([C@@H](C)CO)C(=O)c2c(c3ccccc3n2C)-c2ccccc2CO[C@@H]1CN(C)C(=O)Nc1cccc(C(F)(F)F)c1 | -53.7% (inactive)
C[C@@H]1CN([C@H](C)CO)C(=O)c2cc(/C=C/c3ccccc3)cnc2O[C@H]1CN(C)C(=O)NC1CCCCC1 | -14.9% (inactive)
COc1ccc(C#Cc2ccc3c(c2)O[C@@H](CN(C)C(=O)Nc2cccc(OC)c2)[C@@H](C)CN([C@H](C)CO)S3(=O)=O)cc1 | -7.99% (inactive)
C[C@@H]1CN([C@@H](C)CO)C(=O)c2cccc(NC(=O)c3cnccn3)c2O[C@@H]1CN(C)Cc1ccc(-c2ccccc2)cc1 | -23.5% (inactive)
CCCc1cn(CC[C@@H]2CC[C@H](NS(=O)(=O)c3ccc(-c4ccccc4)cc3)[C@H](CO)O2)nn1 | -45.1% (inactive)
C[C@H]1CN([C@@H](C)CO)C(=O)c2cc(NC(=O)Nc3ccc(C(F)(F)F)cc3)ccc2O[C@@H]1CN(C)C(=O)Nc1cccc2ccccc12 | 2.11% (inactive)
COc1ccc2c3c(n(C)c2c1)[C@@H](CO)N(C(=O)c1ccc(F)cc1)CC31CN(C(=O)Nc2ccc(F)cc2)C1 | -19.1% (inactive)
COc1ccc2c3c([nH]c2c1)[C@H](CO)NCC31CCN(C(=O)Nc2ccc3c(c2)OCO3)CC1 | -12.1% (inactive)
CO[C@@H]1CN(C)C(=O)c2ccc(NC(=O)Nc3ccccc3F)cc2OC[C@@H](C)N(CCC(F)(F)F)C[C@H]1C | -11.2% [at 56 µM] (inactive)
